RTF Ca sens act – increases calcium sensitivity of human cardiac regulated thin filaments. P19429+P45379. AID 493008. activation, % at 7.2 µM. 0.24% of 340,000 active. IANBD-labeled TnC RTF fluorescence at EC20 calcium; 0% EC20 calcium, 100% full calcium;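 active = activation above the mean over all tested compounds plus 3 SD, cut at about 30% in these data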;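 note: rise in fluorescence read as greater calcium sensitivity of cardiac thin filaments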
IDE cell inh – inhibits human insulin-degrading enzyme in HEK cells | FAbetaB cleavage, fluorescence polarization | P14735 | 0.41% of 320,000 active | inhibition, % at 5.59 µM | AID 434962;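 active = percent inhibition above the average of all tested compounds plus 3 SD, set per screening campaign, cut at about 16% in these data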;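 note: IDE supplied by intact live HEK cells; FP after avidin binding of uncleaved biotin substrate so inhibition keeps polarization high; 0% = DMSO wells and 100% = 60 µM reference IDE inhibitor Ii1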
C-LANA FP – KSHV C-LANA DNA binding inhibition. MBP-C-LANA/FAM-LBS DNA binding, fluorescence polarization. inhibition, % at 9 µM. 0.078% of 340,000 active. AID 504423;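 active = highest replicate inhibition at or above 60% at 9 µM, even if other replicates fall short; inactive = all replicates below 60% inhibition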;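 note: 0% = neutral control wells and 100% = 4 µM acridine orange control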
Keap1 Nrf2 FP – disrupts human Keap1 binding to Nrf2 peptide | Q14145 | Keap1 Kelch-Nrf2 peptide fluorescence polarization, 1536-well | AID 504523 | 0.15% of 340,000 active | inhibition, % at 9.4 µM; in the data active = inhibition above about 12%;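 note: human Keap1 Kelch domain with fluorescein labeled Nrf2 9mer peptide probe; 0% = neutral control wells and 100% = peptide positive control; higher means more block of Keap1 binding to Nrf2 peptide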
Target sequence (Q14145 whole entry, looked up, the tested form may be a part): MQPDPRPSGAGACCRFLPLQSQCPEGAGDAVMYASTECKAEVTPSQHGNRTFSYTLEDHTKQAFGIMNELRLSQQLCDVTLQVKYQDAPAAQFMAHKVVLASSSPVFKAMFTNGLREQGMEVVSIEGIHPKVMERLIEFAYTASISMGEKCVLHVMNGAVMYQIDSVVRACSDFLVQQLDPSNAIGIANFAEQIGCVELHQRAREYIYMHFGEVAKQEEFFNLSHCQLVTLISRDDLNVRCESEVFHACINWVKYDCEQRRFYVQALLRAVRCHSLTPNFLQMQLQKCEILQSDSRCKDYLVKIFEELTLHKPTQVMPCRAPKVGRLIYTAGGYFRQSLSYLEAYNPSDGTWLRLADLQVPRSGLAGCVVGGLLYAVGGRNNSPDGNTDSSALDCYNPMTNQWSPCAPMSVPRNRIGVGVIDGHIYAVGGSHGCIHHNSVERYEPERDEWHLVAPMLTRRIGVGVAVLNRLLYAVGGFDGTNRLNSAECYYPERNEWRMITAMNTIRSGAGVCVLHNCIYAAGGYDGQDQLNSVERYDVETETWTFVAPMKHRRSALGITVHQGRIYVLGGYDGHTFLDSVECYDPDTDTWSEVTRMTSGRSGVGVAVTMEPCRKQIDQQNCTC
RTF Ca sens inh – cardiac RTF calcium desensitization | P19429+P45379 | IANBD-labeled cardiac RTF, Ca2+ fluorescence | inhibition, % at 7.15 µM | 0.12% of 340,000 active | AID 493244;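 active = inhibition above the mean inhibition of all tested compounds plus 3 SD, cut at about 17% in these data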;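 note: assay run at fixed EC70 calcium of 1.6 mM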
IDE cell activ – activators of human insulin-degrading enzyme in cells; P14735; HEK cells, FAbeta-B cleavage, fluorescence polarization; 0% vehicle, 100% cell-free pure enzyme wells; activation, % at 5.96 µM; 0.073% of 340,000 active;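 active = activation above the mean of all tested compounds plus 3 SD, set per screening campaign, cut at about 17% in these data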
Keap1 TSA – binds and thermally shifts human Keap1 Kelch domain; AID 651823; shares compounds with Keap1 Nrf2 FP; 8% of 400 active; Keap1 Kelch thermal shift, delta Tm; hits give high values; max delta Tm, degrees C; in the data active = max delta Tm above about 0.48 degrees C
Sypro dye melt – counter-screen for Keap1 thermal shift hits: dye-only artifacts | shares compounds with Keap1 Nrf2 FP | Sypro Orange dye-only thermal melt, no protein, delta Tm; top dose 26 µM | delta Tm, degrees C (no concentration beside the values) | 140 tested, under 10 active;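 active = at highest dose tested, delta Tm positive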
An asterisk follows results filed as active; i = inactive; x = no result given. The list is not random: actives were taken first. Their share in the collection is about 0.81%.

SMILES | RTF Ca sens act | IDE cell inh | C-LANA FP | Keap1 Nrf2 FP | RTF Ca sens inh | IDE cell activ | Keap1 TSA | Sypro dye melt
CCOC(=O)c1c(NC(=O)CN2CCN(S(=O)(=O)c3cc(Cl)ccc3Cl)CC2)sc(C(=O)N(C)C)c1C | 3 | x | 17 | 27* | -5 | 0 | -0.11 | x
O=C1CC(O)(c2ccccc2)C(c2ccccc2)=C1c1ccccc1 (stereo not drawn) | -4 | 13 | 1 | 2 | 2 | -1 | x | x
Cn1c(=O)c2c(nc(NN=C3CCCCC3)n2C)n(C)c1=O | 8 | 1 | -1 | -7 | 0 | -8 | x | x
CCC(CNc1cc(OC)cc2cccnc12)NC1CCCCC1 (stereo not drawn) | 7 | 1 | 15 | 17* | -16 | 3 | 0.03 | -27
Cc1csc2c(N3CCN(C(=O)NC(C)(C)C)CC3)ncnc12 | 10 | 1 | 0 | 5 | -12 | 0 | x | x
COc1cc(NC(=O)CSc2nc3cc(C)ccc3cc2C)c(C(=O)O)cc1OC | 1 | -1 | 10 | 16* | 0 | 0 | -0.12 | -21
CC1NC(=O)c2ccccc2-n2c1nc1cc(F)ccc1c2=O (stereo not drawn) | x | -5 | x | x | x | x | x | x
CCCCOC(=O)C(C#N)c1nc2ccccc2nc1N1CCOCC1 (stereo not drawn) | -2 | -6 | 3 | -8 | -3 | 1 | x | x
C=CCn1c(O)c(CN2CCOCC2)c(C)c(C#N)c1=O | 14 | -1 | 16 | 14* | -15 | 6 | 0.09 | x
COc1ccc(C2=CC(c3ccco3)n3ncnc3N2)cc1 (stereo not drawn) | 83* | x | 40 | 20* | -98 | -29 | -0.16 | -28
C=CCNC(=O)CSc1nnc(C(CC)N(C)C)n1C1CCCCC1 (stereo not drawn) | -2 | 3 | -2 | -6 | -8 | -2 | x | x
Nc1c(C(=O)N/N=C/c2cccnc2)cnn1-c1ccccc1 | 0 | 2 | 2 | -7 | -9 | 0 | x | x
COc1cc2c3nnc(-c4ccc(F)cc4)c-3cn(Cc3ccc(C)cc3)c2cc1OC | 41* | -3 | 4 | 13* | -54 | -6 | -0.06 | x
COc1ccc(Br)cc1S(=O)(=O)n1c([N+](=O)[O-])cnc1C | -4 | -5 | -1 | 1 | 6 | 1 | x | x
O=C(COC(=O)c1cccnc1Cl)Nc1cc(S(=O)(=O)N2CCCCC2)ccc1Cl | -3 | 2 | 1 | 0 | 7 | 5 | x | x
Cn1c(NC(=O)Cc2ccc(F)cc2)cc(=O)n(C)c1=O | 2 | 0 | 0 | -5 | -3 | 0 | x | x
Cc1cc2nc3c(=O)n(C4CCCCC4)c(=O)[nH]c3nc2cc1N | 566* | x | 97* | 48* | i | -7 | -0.03 | -25
Cc1nnsc1C(=O)N1CCN(c2ccc(F)cc2)CC1 | 2 | 4 | 11 | 14* | 5 | 4 | -0.15 | x
CCCNC(=O)C(Cc1ccc(Cl)cc1)NC(=O)c1ccc(C#N)cc1 (stereo not drawn) | 0 | -2 | 2 | 1 | -11 | 4 | x | x
CCOc1cc(C2C(C#N)=C(N)OC(C)=C2C(C)=O)cc(Br)c1O (stereo not drawn) | 19 | 4 | 47 | 26* | -24 | -2 | -0.1 | x
Cc1cscc1NC(=O)/C=C/C(=O)O | x | 10 | 18 | 33* | x | x | -0.18 | x
Cc1cc(C)cc(C(=O)NCC(=O)OC(C)C(=O)N(C)c2ccccc2)c1 (stereo not drawn) | 5 | 0 | 1 | -2 | -1 | -3 | x | x
CCCCC1=CC2=CC(=O)C(C)(OC(=O)CC)C(=O)C2=CN1Cc1ccc2c(c1)OCO2 (stereo not drawn) | -2 | -4 | 3 | 2 | -25 | 4 | x | x
CCNS(=O)(=O)c1ccc(C(=O)OCc2cc(=O)oc3cc(OC)ccc23)cc1 | -2 | 6 | -1 | 1 | -2 | 1 | x | x
CCCc1nc2oc3cc(OC)ccc3c(=O)c2c(=O)n1Cc1ccco1 | 2 | 0 | 0 | 14* | -4 | -2 | -0.19 | x
SMILES | RTF Ca sens act | IDE cell inh | C-LANA FP | Keap1 Nrf2 FP | RTF Ca sens inh | IDE cell activ | Keap1 TSA | Sypro dye melt
COCCCNc1nc(N)c([N+](=O)[O-])c(Nc2cc(OC)ccc2OC)n1 | x | -7 | 16 | 38* | x | x | -0.08 | x
COc1ccc2ccccc2c1C(=O)/C=C\c1ccoc1 | 6 | 1 | -1 | -4 | 0 | 5 | x | x
CN(Cc1ccccc1)C(=O)c1cccc(NC(=O)Cc2ccc(NC(=O)C3CCN(C(=O)C4CCC4)CC3)cc2)c1 | 0 | x | 1 | 0 | -7 | 1 | x | x
CC(Sc1nc2ccccc2s1)C(=O)Nc1nnc(C(C)C)s1 (stereo not drawn) | -2 | -2 | 81* | 71* | -4 | 0 | -0.04 | x
NC(=O)C1CCN(C2=C(Cl)C(=O)c3ccccc3C2=O)CC1 | -3 | -7 | -1 | 14* | 0 | 1 | 0.14 | x
CN(C)c1ccc2cc(S(=O)(=O)O)cc(O)c2c1 | 7 | x | 54 | 12* | -3 | -3 | 1.3 | x
Cc1nc2ccccc2n2c(O)c(CC(=O)O)cc12 | 125* | 9 | 58 | 22* | -197 | -15 | 0.46* | x
CCCCOc1ccc(/C=C2/Sc3ccccc3C2=O)cc1 | 6 | -2 | 0 | 13* | 0 | 3 | -0.12 | x
O=C(NCC1CCCC(CNC(=O)Nc2ccc(Cl)cn2)C1)Nc1ccc(Cl)cn1 (stereo not drawn) | -2 | 6 | -2 | -2 | 5 | 7 | x | x
CCCCCCOC(=O)C(C#N)c1nc2ccccc2nc1N1CCOCC1 (stereo not drawn) | 2 | 4 | 17 | 20* | -2 | 4 | -0.12 | x
CC1CC=CCC1(CO)CO (stereo not drawn) | -5 | x | -1 | 0 | -2 | 4 | x | x
COC(=O)c1cc(N2CCN(C)CC2)nc2ccccc12 | 50* | -2 | 53 | 31* | -62 | 4 | -0.03 | x
O=c1cc(CN2CCCc3ccccc32)nc2sccn12 | 62* | 0 | 43 | 58* | -51 | 8 | 0.01 | x
c1ccc(-n2ncc3c(NCC4CCCO4)ncnc32)cc1 (stereo not drawn) | 2 | 1 | 6 | 12* | -11 | 3 | -0.19 | x
